A selection: hits, their analogues and other compounds. The true share with any hit is near 11%.
PNC assembly inh – High Content Assay for Compounds that inhibit the Assembly of the Perinucleolar Compartment. hit rate 3.1% among 140,000. AID 2417, 2010. PC3M PTB-GFP, PNC prevalence imaging, 16 h; stronger effect = lower value. activity change (PNC), negative = inhibition, % at 10 µM;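 active = readout at or below -70, meaning at least 70% loss of cells showing the perinucleolar compartment, a nuclear body marking cancer cells; inconclusive = readout between -30 and a set limit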
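Read-out is percentage of cells bearing a perinucleolar compartment, from automated 20x imaging of fixed, Hoechst-stained PC3M PTB-GFP cells. Cells were seeded 4 h, then exposed 16 h to compound (23 nl of library stock) in duplicate plates.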
ALDH1A1 inh – qHTS Assay for Inhibitors of Aldehyde Dehydrogenase 1 (ALDH1A1); Aldehyde dehydrogenase 1A1 (Homo sapiens), P00352; Potency, µM (top dose mostly 75.3 µM), hits mostly inhibitors; Purified ALDH1A1, NADH fluorescence, propionaldehyde substrate; hit rate 7.3% among 220,000; AID 1030, 2008
HPGD block – qHTS Assay for Inhibitors of HPGD (15-Hydroxyprostaglandin Dehydrogenase). purified HPGD, NADH fluorescence kinetic, PGE2 substrate. hit rate 4.3% among 150,000. 15-hydroxyprostaglandin dehydrogenase [NAD(+)] (Homo sapiens), P15428. Potency, µM, most hits filed as inhibitors
Target sequence (P15428 whole entry, looked up): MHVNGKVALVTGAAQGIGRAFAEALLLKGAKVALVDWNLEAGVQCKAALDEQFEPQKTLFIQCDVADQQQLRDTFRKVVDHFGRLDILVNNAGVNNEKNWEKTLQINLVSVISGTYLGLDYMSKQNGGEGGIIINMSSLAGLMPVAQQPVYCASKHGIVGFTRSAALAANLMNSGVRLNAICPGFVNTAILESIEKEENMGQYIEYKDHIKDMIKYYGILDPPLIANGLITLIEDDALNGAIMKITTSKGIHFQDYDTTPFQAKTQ
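NADH formation kinetics: reaction with 30 uM PGE2 and 1 mM NAD+ (final), 20 nM enzyme, Tris-HCl pH 8 with Tween 20, after 15 min compound preincubation at room temperature. Fluorescence change, last versus first of five reads.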
Numbers stand for hits; - = inactive; ? = inconclusive; . = no result given; [ ] = another dose, or the depositor's remark. Unless noted, calls come from the whole dose curve; as a rule, active = well fitted inhibition curve with a large enough effect (not every such curve was filed as active); inconclusive = small, poorly fitted or top-dose-only effect, or another doubt; inactive = no such curve, though single readings can be large or run the other way.

SMILES	PNC assembly inh	ALDH1A1 inh	HPGD block
C(=N\N1CCN(c2ccccn2)CC1)/c1ccccn1	.	-	.
Cn1c(CC(=O)Nc2ccccc2)n[nH]c1=S	.	-	.
CCn1nnc2cc(C(=O)O)ccc21	.	-	.
Cc1ccc(-n2c(C)cc(C(=O)COC(=O)C3=NNC(=O)CC3)c2C)cc1	?	-	-
O=C(CN1C(=O)CC(c2ccco2)Sc2ccccc21)Nc1ccc2c(c1)OCCO2 (stereo unspecified)	-	14.1µM	-
O=S(=O)(c1cccs1)N1CN(Cc2ccc(Cl)cc2)c2nc3ccccc3nc21	-	-	-
CCn1c(=O)cc(OCC(=O)NCc2ccco2)c2ccccc21	?	?	-
COC(=O)CN1C(c2ccccc2)=Nc2ccc(Cl)cc2C1c1ccccc1 (stereo unspecified)	-	-	-
Clc1ccc(Cn2ncc3c(NCc4ccco4)ncnc32)c(Cl)c1	-	?	28µM
O=C(Nc1ccc(Cl)c(Cl)c1)Nc1nnc(CC2=CCCCC2)s1	?	-	-
CCC(=O)N1CCN(c2ccc(NC(=S)NC(=O)COc3ccccc3)cc2)CC1	.	-	.
Cc1ccccc1C(=O)N1CCN(c2ccc(NC(=S)NC(=O)c3cccs3)cc2)CC1	.	-	.
CN1C(=O)C(O)(CC(=O)c2cccnc2)c2ccccc21 (stereo unspecified)	?	-	-
Cc1c(C(=O)C(=O)N2CCCc3ccccc32)c2ccccc2n1C	?	-	-
O=C(Nc1c(C(=O)N2CCOCC2)cnn1-c1ccccc1)c1ccco1	-	-	-
Cc1ccc(N(CCC(=O)Nc2nnc(C3CC3)s2)S(=O)(=O)c2ccccc2)cc1	?	-	-
O=[N+]([O-])c1ccc2c(c1)[nH]c(=S)n2-c1ccccc1	.	3.98µM	.
Cc1cc(=O)c2cc(Cl)ccc2[nH]1	-	-	?
Cc1ccc(-c2noc(CN3CCN(c4ccccc4F)CC3)n2)cc1	?	11µM	-
O=C(OCC(=O)N1CCc2ccccc21)c1ccccn1	.	-	.
COc1cccc(CC2(CO)CCCN(Cc3ccc(C)s3)C2)c1 (stereo unspecified)	.	-	.
COc1ccc2c(c1)c1nc(SCC(C)C)n(CCO)c(=O)c1n2C	-	?	?
CC(=O)Nc1cccc(-c2nnc(SCC(=O)n3c4c(c5ccccc53)CCCC4)n2C)c1	-	22.4µM	-
N#C/C(=N\Nc1ccccc1F)c1nc(-c2ccccc2)cs1	.	-	.
O=C(CN1C(=O)c2ccccc2C1=O)Nc1cccc2cccnc12	-	-	-
SMILES	PNC assembly inh	ALDH1A1 inh	HPGD block
NC1=NC(=O)CC(C(=O)Nc2cccc3ccccc23)S1 (stereo unspecified)	.	-	.
O=C(O)CC1SC(=Nc2ccccc2)N(c2ccccc2)C1=O (stereo unspecified)	?	-	-
CC1CCCC(NC(=O)CNC(=S)N(Cc2ccccc2)Cc2cccs2)C1C (stereo unspecified)	.	12.6µM	.
C/C(=N\N1C(=O)CSC1=S)c1ccc(Br)cc1	.	25.1µM	.
CCC(C)C(NC(=O)OC(C)(C)C)C(=O)NC(Cc1ccccc1)C(=O)OC (stereo unspecified)	?	-	-
CNCc1ccccc1Sc1cc(O)ccc1O	-	0.79µM	8.9µM
COc1ccc(NS(=O)(=O)c2cc(NC(=O)c3sccc3C)ccc2N2CCOCC2)cc1	.	-	.
O=C(Nc1cccc(S(=O)(=O)N2CCCCC2)c1)c1ccc2c(=O)n3c(nc2c1)CCCCC3	-	2.5µM	.
CCOc1ccc(C(C)=O)cc1COC(=O)c1cccnc1SC	.	25.1µM	.
O=C1N=C(N2CCN(c3ccccc3)CC2)S/C1=C\c1cn[nH]c1-c1ccccc1	?	-	?
CCOC(=O)C1=C(O)/C(=C/c2cc(OC)c(OC)c(OC)c2)N=C1C	-	-	-
CCCn1c(C)cc(C(=O)COc2ccc(C)nc2[N+](=O)[O-])c1C	-	?	.
O=C(CN1CCOCC1)OCCCC1CCCCC1	-	-	-
Cc1cc(N=Cc2c(O)ccc3cc(Br)ccc23)no1	-	1.78µM	10µM
CCSc1nc(-c2ccccc2)c(C#N)c(=O)[nH]1	-	?	28µM
COc1ccccc1S(=O)(=O)Nc1cc(S(=O)(=O)N2CCCCC2)ccc1N1CCOCC1	.	13µM	.
CCOC(=O)c1oc2ccccc2c1NC(=O)c1ccc(Cl)s1	-	-	-
O=C(O)c1ccc(CN2CCCCC2)o1	-	-	-
C[C@@H]1C=C[C@](Cc2ccccc2)(C(=O)NCCN2CCOCC2)N1C(=O)c1ccccc1	.	-	-
CCCc1ccc(OCc2nc(-c3ccc(NC(=O)c4cccs4)cc3)no2)cc1	-90.8	-	?
COc1ccc(C(=O)n2c(C)c(CCO)c(=O)n2C)cc1	.	-	.
O=C(COc1ccc(F)cc1)NN1C(=O)CSC1=S	.	-	.
COC(=O)NC(/C=C/c1ccco1)[C@@]1(C(=O)OC)CCCC1=O (stereo partly specified)	.	-[13.5 µM]	.
Cc1ccc(F)cc1NC(=O)CSc1ncccn1	.	-	.
CC(=O)c1ccc(N2CCN(C(=O)c3ccc(Br)cc3)CC2)c(F)c1	?	10µM	28µM
SMILES	PNC assembly inh	ALDH1A1 inh	HPGD block
CSCC[C@@H](Nc1nc(-c2ccccc2)nc2c1oc1ccccc12)C(=O)O	-	11.2µM	-
CCCCOC(=O)c1ccc(NC(=O)C2CCCO2)cc1 (stereo unspecified)	-	-	-
Cc1ccc(-c2nnn(CC(=O)N3CCN(c4ccccc4)CC3)n2)o1	-	-	-
Cc1ccc(NC2=C(NCCO)C(=O)c3ccccc3C2=O)cc1	-	22µM	-
O=C1CCC(=O)N1CNc1cccnc1	-	-	-
O=C(CSCc1ccc(Cl)cc1)NN=C1CCCCCC1	-93	14µM	-
COc1ccc(/C=C/C(=O)c2ccccc2)cc1Cn1nnc2ccccc21	-	?	16µM
COC(=O)[C@@H]1C[C@H]1[C@@H](NC(=O)c1cccnc1)c1ccccc1	.	-	-
O=C(c1cc2ncc(CCCl)cn2n1)N1CCCCCC1	-	?	1µM
O=C(CN(Cc1ccco1)C(=O)c1cc(=O)[nH]c2ccccc12)Nc1ccccc1Br	?	?	-
COc1cc(OC)cc(C(=O)N2CCN(C(=O)c3ccc(OC)c(OC)c3)CC2)c1	?	-	-
CCCOc1nc2c(c(=O)n(C)c(=O)n2C)n1Cc1cccc2ccccc12	-	?	-
N=C(N)[C@H](N=Nc1ccccc1)C(N)=O	.	-[13.5 µM]	-
N#Cc1ccccc1NC(=O)C1CC(=O)N(c2ccc3c4c(cccc24)CC3)C1 (stereo unspecified)	-	?	-
CCc1nc(SCc2ccccn2)[nH]c(=O)c1C	.	-	.
O=C(CCCn1c(=S)[nH]c2ccccc2c1=O)N1CCCCC1	-	?	10µM
Cc1ccc(-c2nc(C=Nc3ccccc3)c(O)o2)cc1	.	-	.
Cc1nn(C)c(C)c1CN(Cc1nc(CCC(C)C)no1)C(C)C	.	-	.
Cc1nn(C)cc1CNC(=O)C1(C)CC1(Cl)Cl (stereo unspecified)	-	-	-
